Test results from ChEMBL document CHEMBL1961873, “Compounds: GSK PKIS; Assays: Nanosyn kinase panel” (2012).

Target: Tyrosine-protein kinase JAK1 (Homo sapiens) (UniProt P23458)
Conditions: at 0.1 µM

Tyrosine-protein kinase JAK1 (Homo sapiens), sequence (P23458 whole entry): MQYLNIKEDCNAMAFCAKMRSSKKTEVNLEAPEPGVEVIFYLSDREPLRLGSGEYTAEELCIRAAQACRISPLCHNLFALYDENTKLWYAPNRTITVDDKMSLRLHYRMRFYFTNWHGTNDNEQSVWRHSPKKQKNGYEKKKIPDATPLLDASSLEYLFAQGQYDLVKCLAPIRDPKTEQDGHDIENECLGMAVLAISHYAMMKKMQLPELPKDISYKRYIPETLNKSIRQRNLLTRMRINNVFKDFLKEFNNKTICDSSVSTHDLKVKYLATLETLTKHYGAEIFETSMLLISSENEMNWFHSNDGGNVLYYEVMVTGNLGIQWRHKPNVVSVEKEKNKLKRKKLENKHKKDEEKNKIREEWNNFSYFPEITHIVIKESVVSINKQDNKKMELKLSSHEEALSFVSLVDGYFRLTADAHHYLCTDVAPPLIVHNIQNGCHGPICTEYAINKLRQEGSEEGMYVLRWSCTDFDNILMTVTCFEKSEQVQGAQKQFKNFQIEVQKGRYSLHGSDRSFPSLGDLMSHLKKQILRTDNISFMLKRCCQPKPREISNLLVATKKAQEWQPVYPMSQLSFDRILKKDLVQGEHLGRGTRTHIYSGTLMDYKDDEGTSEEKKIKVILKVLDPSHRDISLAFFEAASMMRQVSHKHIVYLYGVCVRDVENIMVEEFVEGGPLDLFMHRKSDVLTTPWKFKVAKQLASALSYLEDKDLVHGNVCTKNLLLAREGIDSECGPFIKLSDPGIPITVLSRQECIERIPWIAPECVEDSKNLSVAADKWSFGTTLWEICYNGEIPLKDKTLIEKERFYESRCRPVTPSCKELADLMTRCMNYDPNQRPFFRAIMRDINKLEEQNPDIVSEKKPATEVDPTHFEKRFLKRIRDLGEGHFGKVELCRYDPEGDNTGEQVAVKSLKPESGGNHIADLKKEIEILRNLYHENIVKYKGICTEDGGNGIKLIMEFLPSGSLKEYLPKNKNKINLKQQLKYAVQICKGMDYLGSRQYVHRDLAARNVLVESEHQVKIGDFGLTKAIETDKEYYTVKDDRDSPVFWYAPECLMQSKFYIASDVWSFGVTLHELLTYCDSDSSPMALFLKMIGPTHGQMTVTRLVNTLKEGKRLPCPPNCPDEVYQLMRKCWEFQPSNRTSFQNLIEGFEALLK

Row | Structure (SMILES) | inhibition [%]
1 | ON=C1CCc2cc(-c3nc(C4CCNCC4)[nH]c3-c3ccncc3)ccc21 | -0.79
2 | CS(=O)(=O)Nc1cccc(-c2ccc3c(NC(=O)C4CC4)n[nH]c3c2)c1 | 0.09
3 | NS(=O)(=O)c1ccc(-c2cc3ccncc3cc2OCc2ccccc2)cc1 | 3.02
4 | [O-][S+]1CCN(Cc2ccc(-c3ccc4ncnc(Nc5ccc(OCc6ccccc6)c(Cl)c5)c4c3)o2)CC1 | 1.27
5 | N#Cc1c(NC(=O)c2ccccc2F)sc2c1CCCC2 | 0.4
6 | COc1cc2ncn(-c3cc(OCc4ccccc4S(C)(=O)=O)c(C#N)s3)c2cc1OC | 3.78
7 | NC(=O)c1cccc(Nc2nccc(Nc3cccc(F)c3)n2)c1 | 3.17
8 | CN(C)C(=O)O[C@H]1CN[C@H](C#Cc2cc3ncnc(Nc4ccc(OCc5cccc(F)c5)c(Cl)c4)c3s2)C1 | 2.35
9 | Cc1ccc(NC(=O)CC2CC2)cc1-c1ccc(C(=O)NCC2CC2)cc1 | 1.27
10 | CN(C)c1cc2c(Nc3ccc4c(cnn4Cc4ccccc4)c3)ncnc2cn1 | 3.23
11 | CN(c1ccc(NC(=O)Nc2ccc(OC(F)(F)F)cc2)cc1)c1ccnc(Nc2cccc(S(N)(=O)=O)c2)n1 | 2.28
12 | CCS(=O)(=O)c1ccc(OC)c(Nc2ncc(-c3cccc(OC)c3)o2)c1 | -0.79
13 | COc1cc(Nc2nccc(-c3cnn4ncccc34)n2)cc(OC)c1 | 4.49
14 | O=C1Nc2ccc(-c3cccnc3)cc2C1=Cc1cc(Br)c(O)c(Br)c1 | 2.38
15 | CN(C)C(=O)O[C@@H]1CN[C@@H](C#Cc2cc3ncnc(Nc4ccc(OCc5cccc(F)c5)c(Cl)c4)c3s2)C1 | 1.28
16 | Cc1nc(-c2ccccc2)n2nc(NCCCN3CCOCC3)ncc12 | 3.7
17 | COc1cc(/C=N/Nc2ncnc3c2cnn3C(C)C)ccc1O | 2.44

Row | Structure (SMILES) | inhibition [%]
18 | COc1cccc(-n2nc(C)c3c(N/N=C(\C)c4ccncc4)ncnc32)c1 | 0.91
19 | Cc1ccc2c(-c3ccnc(Nc4ccc5c(c4)OCCO5)n3)c(-c3ccc(C(F)(F)F)cc3)nn2n1 | 1.09
20 | COc1cc2ncnc(Nc3ccc4c(cnn4Cc4ccccc4)c3)c2cc1OC | 4.18
21 | Cc1ccc2c(-c3ccnc(Nc4cccc(C(F)(F)F)c4)n3)c(-c3ccccc3)nn2n1 | 6.27
22 | Cc1cc(O)cc(C)c1/C=C/c1cncc(C(=O)N(C)C)c1 | 4.52
23 | Nc1ccc(C#Cc2cncnc2Nc2ccc(OCc3cccc(F)c3)c(Cl)c2)cc1 | 0.18
24 | Nc1nccc(-c2c(-c3ccc(F)cc3)ncn2CCCN2CCOCC2)n1 | 2.73
25 | N#Cc1cccc(Nc2nccc(-c3cnn4ncccc34)n2)c1 | 2.54
26 | NC(=O)c1sc(-n2cnc3ccccc32)cc1OCc1ccccc1Br | 4.07
27 | CCS(=O)(=O)c1ccc(OC)c(Nc2nccc(N(C)c3ccc4c(C)n[nH]c4c3)n2)c1 | 3.52
28 | O=C(Nc1ccc(Oc2ccc3[nH]c(NC(=O)c4ccco4)nc3c2)cc1)Nc1cc(C(F)(F)F)ccc1F | -1.24
29 | COC(=O)c1ccc2c(c1)C(=Cc1cc(Br)c(O)c(Br)c1)C(=O)N2 | 3.26
30 | CCOc1nccc2c1nc(-c1nonc1N)n2CC | 6.31
31 | COC(=O)Nc1nc2cc(Oc3ccc(NC(=O)Nc4cccc(Br)c4)cc3)ccc2[nH]1 | 5.36
32 | CCn1c(-c2nonc2N)nc2c(C#CC(C)(C)O)nc(OCCNC)cc21 | 1.27
33 | NS(=O)(=O)c1cccc(-c2cc3ccncc3cc2OCc2ccccc2)c1 | 0.51
34 | NS(=O)(=O)c1ccc(N/N=C2\C(=O)Nc3ccc(Cl)cc32)cc1 | 4.77
